The panel holds about 83,000 compounds, 20% with a hit somewhere; the sample as a whole holds those more often.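 Testing used 96-well plates and a 48-hour single-concentration exposure. Example: -40 means 40% of the starting cells died.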 A number with no mark means an inactive call. The source made the active and inactive calls. Rule for the calls: active = growth percent below 10; inactive = the rest.
Legend:
Assay in all cases: NCI-60 one-dose screen, 48 h (100 = growth as untreated, 0 = no growth, -100 = all killed)
Conditions in all cases: 10 µM unless noted
[1] = test system: SR leukemia
[2] = test system: RPMI-8226 leukemia
[3] = test system: OVCAR-8 ovarian
[4] = test system: OVCAR-5 ovarian
[5] = test system: OVCAR-4 ovarian
[6] = test system: SK-OV-3 ovarian
[7] = test system: IGROV1 ovarian
[8] = test system: OVCAR-3 ovarian
[9] = test system: HS 578T breast
[10] = test system: NCI/ADR-RES ovarian

Row | SMILES | growth [1] | growth [2] | growth [3] | growth [4] | growth [5] | growth [6] | growth [7] | growth [8] | growth [9] | growth [10]
1 | NC1C2CCC1CN(c1cnc(C(=O)Nc3cc(F)cc4cccnc34)cn1)C2 (stereo not drawn) | 5.29% (active) | 57% | 86% | 66.7% | 18.5% | 97.1% | 16.3% | 46.3% | 68.8% | 79.4%
2 | CC1=C(C)C(=O)C(Nc2cccc(C(F)(F)F)c2)=C(Br)C1=O | 26.1% | -10.8% (active) | 97% | 128% | 81.4% | 86% | 74.8% | 103% | 99.4% | 103%
3 | C=C1CCc2nc(SCC(=O)O)ccc2N1 | 115% | 114% | 105% | 97.1% | 104% | 98.8% | 104% | 117% | 101% | 98.8%
4 | CC1CCN(CC(=O)Nn2c(COc3ccccc3)nc3ccccc3c2=O)CC1 | 30.5% | 76.8% | 98.5% | 101% | 94.9% | 77% | 73.1% | 94.8% | 86.1% | 71.6%
5 | C=C(C)[C@@H]1CC[C@]2(C(=O)N3CCN(C)CC3)CC[C@]3(C)[C@H](CC[C@@H]4[C@@]5(C)CC[C@H](OP(=O)(OCC)OCC)C(C)(C)[C@@H]5CC[C@]43C)[C@@H]12 | -26.6% (active) | 35.2% | 84.3% | 105% | 91.2% | 104% | 92.9% | 100% | 87.6% | 82.4%
6 | O=S(=O)(NCCCNc1nccc(-c2[nH]c(-c3ccccc3)nc2-c2ccc(F)c(O)c2)n1)c1ccccc1 | 51.5% | 48.9% | 90.2% | 155% | 118% | 121% | 114% | 138% | 116% | 108%
7 | O=C(Nc1cccc(Cl)c1)Nc1nc2cc([N+](=O)[O-])ccc2o1 | 57.8% | 35.8% | 33.9% | 75.5% | 3.58% (active) | 74.3% | 44.9% | -0.896% (active) | 71.4% | 22.6%
8 | Cc1ccc(S(=O)(=O)NCCCNc2nc(Nc3ccc(N4CCN(C)CC4)cc3)nc3ccsc23)cc1 | 4.16% (active) | 6.57% (active) | 40% | 73.9% | 23.7% | 117% | 57.1% | 14.6% | 44% | 70.4%
9 | C[C@]12CC[C@H]3[C@@H](CC=C4C[C@@H](O)CC[C@@]43C)[C@@H]1CC[C@@H]2[C@](C)(O)CCc1cccnc1 | 32.3% | 33.1% | 62% | 113% | 21.9% | 82.8% | 81.3% | 65.7% | 56% | 65.9%
10 | CCOC(=O)c1c(NC(=O)c2ccc(C(F)(F)F)cc2)sc2c3c(ccc12)OCN(C)C3 | -29.8% (active) | -36.9% (active) | -48% (active) | 54.2% | 82.4% | 93.5% | 41.9% | 2.17% (active) | 78.7% | 51.9%
11 | O=C(Nc1cccc(C(F)(F)F)c1)N1CCN(c2cc(-c3cn(-c4ccccc4)nc3-c3cccc(O)c3)ccn2)CC1 | 27.6% | 27.8% | 31.4% | 82.3% | 24.9% | 84.7% | 43.3% | 54.4% | 53.5% | 28.5%
12 | Oc1[nH]c2ccc(Cl)cc2c1N=Nc1nc(N=Nc2c(O)[nH]c3ccc(Cl)cc23)nc(N2CCOCC2)n1 | 29.2% | 36.4% | 50.1% | 95.1% | 78.7% | 55.5% | 55% | 52.7% | -7.82% (active) | –
13 | CC1(C)CC[C@]23CC[C@]4(C)[C@H](CC[C@@H]5[C@@]6(C)CC[C@H](N)C(C)(C)[C@@H]6CC[C@]54C)[C@H]2[C@H]1OC3 | -22.5% (active) | -24.1% (active) | 85.6% | 112% | 96.7% | 101% | 69.9% | 70.2% | 94.4% | –
14 | NC1CC2(CCN(c3cnc(C(=O)Nc4cc(F)cc5cccnc45)cn3)CC2)C1 | 3.71% (active) | 61.1% | 94.6% | 85.9% | 95.2% | 107% | 64.8% | 85.2% | 94.2% | 89.2%
15 | OCC(Nc1ncnc2ccc(-c3cnc4cnccn34)cc12)c1ccccc1 (stereo not drawn) | 73.5% | 62.5% | 79.7% | 83.8% | 63.7% | 80.9% | 39.1% | 71.9% | 84.1% | 90.3%
16 | O=C(CCCCCCNC(=O)C(O)(O)C(F)(F)F)Nc1ccc(-c2ccccc2)cc1 | 2.65% (active) | 15.1% | 6.81% (active) | 9.32% (active) | 36.6% | -22.6% (active) | 14.3% | -16.6% (active) | 33.8% | 7.74% (active)
17 | N/C(=N\C(N)=N\c1nc2ccccc2s1)c1ccc(Cl)cc1 | -8.26% (active) | 57% | 79.5% | 94.5% | 101% | 110% | 92% | 98.4% | 105% | 80.3%
18 | Cn1ncc2c(C(=O)c3ccc(F)cc3)nc(C(C)(C)C)nc21 | 102% | 100% | 105% | 98.2% | 107% | 112% | 103% | 98.6% | 96.5% | 107%
19 | Cc1csc(/N=C(N)/N=C(\N)c2cccc(Br)c2)n1 | 66.9% | 102% | 96.5% | 102% | 95.5% | 91.5% | 81.4% | 107% | 95.1% | 72.7%
20 | C#CCOc1ccccc1C(OC(=O)c1ccccc1)C(=O)NC(C)(C)C(C)(C)C (stereo not drawn) | 64.7% | 74% | 89.3% | 102% | 85.9% | 95.8% | 68.9% | 99.9% | 91.1% | 87%
21 | COc1cc(NC(=O)Nc2cccc(-c3cc(=O)c4c(OC)c(OC)c(OC)cc4o3)c2)cc(OC)c1OC | 54.5% | 31.4% | 38.4% | 79.5% | 65.5% | 111% | 34.5% | 40.1% | 17.1% | 82.4%
22 | O=S(=O)(NCCCNc1nccc(-c2[nH]c(-c3ccccc3)nc2-c2ccc(F)c(O)c2)n1)c1cccc(F)c1 | 36.7% | 45% | 82% | 147% | 108% | 113% | 105% | 123% | 101% | 103%
23 | CC(=O)OC[C@]12CC[C@@H](C(=O)/C=C/c3cccnc3)[C@@H]1[C@H]1CC[C@@H]3[C@@]4(C)CC[C@H](OC(C)=O)C(C)(C)[C@@H]4CC[C@@]3(C)[C@]1(C)CC2 | 6.42% (active) | -5.49% (active) | 23.2% | 15.1% | 21.9% | 65.8% | -12.9% (active) | 8.9% (active) | 14.5% | -14.2% (active)
24 | Cc1[nH]c(C(=O)Nc2ccccc2OCc2cccc(C(=O)NCCN)c2)cc1Cl | -3.39% (active) | 89.6% | 84.7% | 97% | 102% | 101% | 94.5% | 109% | 102% | 99.4%
25 | Cc1ccc2c(n1)C(=O)C(Cl)=C(Nc1cccc(C(=O)OC(C)(C)C)c1)C2=O | 5.81% (active) | 28% | 87.3% | 130% | 65.7% | 97.2% | 88.2% | 37.5% | 102% | 93.9%
